The first assay deals with TM4SF4. The experiment in a line: pooled miR-30 sensor sort-seq; sequence = guide strand. To be noted: shRNA.
In turn, AAGATCATCAAGACACCGCTTC registered a sensor-assay potency score (higher = more potent) of 0.685.

In turn, TTGACCACCTGGATGGCGCAGA registered a sensor-assay potency score (higher = more potent) of -0.376.

The sequence TTTGAAAATAACAAAATTCTAA came in with a sensor-assay potency score (higher = more potent) of -0.879.

As for ATTGAGATAATCCCCGTCGTGG, the sensor-assay potency score (higher = more potent) was -0.0711.

For AACATCGCAAATCGCTTCCCAC, the sensor-assay potency score (higher = more potent) was -1.03.

For the sequence TTGTTGATTGAAATGGCTGAGA, the sensor-assay potency score (higher = more potent) is -0.818.

For TTGTCATCTATCACTTTTCCTC, the sensor-assay potency score (higher = more potent) is -0.799.

As to TTTTCTAAGCTTTATCAGCTAG, the sensor-assay potency score (higher = more potent) is -0.744.

TAAACGAGTATCCAGCTCCCAA showed a sensor-assay potency score (higher = more potent) of -1.07.

TCGTGGAGGTGAACATCGCAAA: the sensor-assay potency score (higher = more potent) is -1.55.

Another assay concerns the target TM7SF2. The assay is described as above. To be noted: shRNA.
In the case of AGATGTAGTAACCAGTAGCATT, the sensor-assay potency score (higher = more potent) was -2.06.

Regarding TTCATGTAGAGAAAGAGGCTGA, the sensor-assay potency score (higher = more potent) was 0.647.

TATTTGAAGTCGAAGAAACAGA had a sensor-assay potency score (higher = more potent) of -0.986.

In the case of TACTTCTGCAGGCACTGCCGCT, the sensor-assay potency score (higher = more potent) was -1.41.

In turn, TTGATGAGGCAGATGACAGAGG came in with a sensor-assay potency score (higher = more potent) of -0.497.

For TTTCGGAAAGTGTTTTTCTGGG, the sensor-assay potency score (higher = more potent) was -0.966.

TTGTCCTTCAATTCCTGCCCCT yielded a sensor-assay potency score (higher = more potent) of -0.137.

For TCATGTGTGATATCCATGGTGG, the sensor-assay potency score (higher = more potent) is -0.309.

Consider TTTGAAGTCGAAGAAACAGATA, for which the sensor-assay potency score (higher = more potent) was -1.28.

For TTGAGTCCCAAGTGTGTCGAGG, the sensor-assay potency score (higher = more potent) is -0.705.

The sequence TAGAGATGGTCTCAAGCCCAGC showed a sensor-assay potency score (higher = more potent) of -1.47.

For the next assay, the target named is TMCC3. The description is as above. To be noted: shRNA.
As for TTGGGTATCCTTGATCTCCCTC, the sensor-assay potency score (higher = more potent) is 0.381.

In turn, TAATGTTAAAGTCACAGTCTGA gave a sensor-assay potency score (higher = more potent) of -0.348.

TTGCACTTAATTTGAATCCAGG gave a sensor-assay potency score (higher = more potent) of -0.313.

With TTGAAAACGAACACAGGTGGAG, the sensor-assay potency score (higher = more potent) stood at 0.022.

TTGCTTGATACGTCCCGCCTGC had a sensor-assay potency score (higher = more potent) of -0.167.

TTATTGAAAACGAACACAGGTG returned a sensor-assay potency score (higher = more potent) of -0.162.

In turn, TTGTTCACGATGGTAGCGCTGC gave a sensor-assay potency score (higher = more potent) of -0.609.

The sequence TTTGACCTTGTGGAAGTCCAGG returned a sensor-assay potency score (higher = more potent) of -0.907.

As to TATTTTATTCTTGCTAGTCTTT, the sensor-assay potency score (higher = more potent) was -0.521.

In the case of TTCTCTCTTAAACTGCACCTTC, the sensor-assay potency score (higher = more potent) was determined as 0.0499.

TTAAAGTGTAACAAAACCCCTC displayed a sensor-assay potency score (higher = more potent) of -0.0862.

Regarding TACCTTTAGAATTTTTTGCTTC, the sensor-assay potency score (higher = more potent) was -0.127.

In another assay the target is TMCO6. Described as above. To be noted: shRNA.
TGCAACATTGCACAGAACTGTG came in with a sensor-assay potency score (higher = more potent) of -0.739.

TACTGGACAAACAAGCTTGATG: the sensor-assay potency score (higher = more potent) is -0.998.

As for TTGTAGCATGTGCTGAGGGAGA, the sensor-assay potency score (higher = more potent) is -1.18.

In the case of ATACACACGATCCTGGAGCTGG, the sensor-assay potency score (higher = more potent) was -0.0753.

As to TTTGTAGCATGTGCTGAGGGAG, the sensor-assay potency score (higher = more potent) is -0.612.

AACACGCTCATCTCTGAGCTGC yielded a sensor-assay potency score (higher = more potent) of -0.789.

In the case of AACATTGCACAGAACTGTGAGC, the sensor-assay potency score (higher = more potent) was -0.57.

Source of the values: the OligoGym collection.
Also: reference of the scale not given here.
